From PubChem BioAssay (EPA / NIEHS)
The source made the active and inactive calls. Rule for the calls: active = hit-call score of the fitted dose curve at least 0.9, where 1 is the maximum; inactive = score below 0.9.

assay: Tanguay_ZF_120hpf_DP24: Oregon State University Tanguay Lab 24 Hour Post-fertilization zebrafish Assay for Delayed Development (AID 2284390)
Method: Tanguay_ZF_120hpf is a whole embryo, multiplexed endpoint assay using zebrafish larvae exposed for 120 hours post fertilization on a 96-well plate.Tanguay_ZF_120hpf_DP24 is […] measured or calculated from the Tanguay_ZF_120hpf assay. It is designed to make measurements of zebrafish development as detected with brightfield microscopy of developing zebrafish embryos.Data from the assay component Tanguay_ZF_120hpf_DP24 was analyzed into 1 assay endpoints. This assay endpoint, Tanguay_ZF_120hpf_DP24, was analyzed in the positive analysis fitting direction relative to DMSO as the negative control and baseline of activity. Using a type of morphology reporter, gain-of-signal activity can be used to understand changes in developmentals as they relate to the whole embryo. To generalize the intended target to other relatable targets, this assay endpoint is annotated to the zebrafish development intended target family, where the subfamily is embryonic morphogenesis.
Zebrafish husbandry: Tropical 5D wild-type adult zebrafish were housed in at an approximate density of 1000 per 100 gallon tank at the Sinnhuber Aquatic Research Laboratory, Oregon State University, Corvallis, OR. Each tank was kept at standard laboratory conditions of 28C on a 14-h light/10-h dark photoperiod in fish water consisting of reverse osmosis water supplemented with a commercially available salt (Instant Ocean). Spawning funnels were placed into the tanks the night prior, and embryos were collected and staged. To increase bioavailability, the chorion was enzymatically removed using pronase (63.6mg/ml, >/= 3.5U/mg, Sigma-Aldrich: P5147) at 4 hours post fertilization (hpf) using a custom automated dechorionator.Chemical exposures: Six hpf dechorionated embryos were placed 1 embryo per well in a 96-well plate prefilled with 90 ul of EM using automated embryo placement systems (AEPS). Ten microliters of each row of dilution plate 2 was added to 2 exposure plates. The final DMSO concentration used was 0.64% (vol/vol). Thirty-two embryos were also exposed to 5uM trimethyltin chloride (positive control). Plates were sealed to prevent evaporation and foil covered to reduce light exposure and kept in a 28C incubator. Embryos were statically exposed until 120 hpf. At 24 hpf, embryos were assessed for photomotor response using a custom photomotor response analysis tool (PRAT) and for developmental toxicity endpoints (MO24: mortality at 24 hpf, DP: developmental progression, SM: spontaneous movement, and NC: notochord distortion). At 120 hpf, locomotor activity was measured using Viewpoint Zebralab and assessed for 13 endpoints. Zebrafish acquisition and analysis program (ZAAP), a custom program designed to inventory, acquire, and manage zebrafish data, was used to collect developmental endpoints as either present or absent (i.e., binary responses were recorded). If mortality occurred for an embryo (at either 24 or 120 hpf), the non-mortality endpoints were not measured.

Compound | outcome | AC50
C=C(C)C(=O)OCC(F)(F)C(F)(F)C(F)(F)C(F)(F)C(F)(F)C(F)(F)C(F)(F)F | inactive | 
OCC(F)(F)C(F)(F)C(F)(F)C(F)(F)C(F)(F)C(F)(F)F | inactive | 
OCCCC(F)(F)C(F)(F)C(F)(F)C(F)(F)C(F)(F)C(F)(F)C(F)(F)F | inactive | 
FC(F)(F)C(F)(F)CNCC(F)(F)C(F)(F)F | inactive | 
FC(F)(F)C(F)(F)C(F)(F)C(F)(F)C(F)(F)C(F)(F)CC1CO1 (stereo not given) | inactive | 
CCO[Si](CCC(F)(F)C(F)(F)C(F)(F)C(F)(F)C(F)(F)C(F)(F)F)(OCC)OCC | inactive | 
FC(F)(F)C(F)(F)C(F)(F)C(F)(F)C(F)(F)C(F)(F)C(F)(F)I | inactive | 
Cc1ccc(S(=O)(=O)OCC(F)(F)C(F)(F)C(F)(F)C(F)(F)C(F)(F)C(F)F)cc1 | inactive | 
C=C(C)C(=O)OCCC(F)(F)C(F)(F)C(F)(F)C(F)(F)C(F)(C(F)(F)F)C(F)(F)F | inactive | 
O=C(O)C(F)(F)C(F)(F)F | inactive | 
NC(=O)C(F)(F)C(F)(F)C(F)(F)C(F)(F)F | inactive | 
C=CC(F)(F)C(F)(F)C(F)(F)C(F)(F)C(F)(F)C(F)(F)C(F)(F)C(F)(F)F | inactive | 
FC(F)(F)C(F)(F)C(F)(F)C(F)(F)C(F)(F)CCI | inactive | 
C=CC(=O)OCC(F)(F)C(F)(F)C(F)(F)C(F)(F)C(F)(F)C(F)(F)C(F)(F)F | inactive | 
O=C(O)C(F)(F)C(F)(F)C(F)(F)F | inactive | 
O=C(O)C(F)(F)C(F)(F)OC(F)(F)F | inactive | 
O=C(O)C=C(C(F)(F)F)C(F)(F)F | inactive | 
FC(F)(F)C(F)(F)C(F)(F)C(F)(F)C(F)(F)C(F)(F)C(F)(F)C(F)(F)CCS | inactive | 
O=P(O)(O)OCCC(F)(F)C(F)(F)C(F)(F)C(F)(F)C(F)(F)C(F)(F)F |  | 57.9 µM (active)
O=C(O)C(F)(F)C(F)(F)C(F)(F)C(F)(F)C(F)(F)C(F)(F)C(F)(F)C(F)(F)C(F)(F)C(F)F | inactive | 

Compound | outcome | AC50
O=S(=O)(OCC(F)F)C(F)(F)F | inactive | 
O=C(O)C(F)(F)C(F)(F)C(F)(F)C(F)(F)C(F)(F)C(F)(F)C(F)(F)C(F)(F)C(F)(F)C(F)(F)C(F)(F)C(F)(F)F | inactive | 
O=C(O)C(F)(F)C(F)(F)C(F)(F)C(F)(F)C(F)(F)C(F)(F)C(F)(F)C(F)(F)C(F)(F)C(F)(F)C(F)(F)C(F)(F)C(F)(F)F | inactive | 
FC(F)(F)C(F)(F)C(F)(F)CI | inactive | 
C=CC(=O)OCC(F)(F)C(F)(F)C(F)(F)C(F)(F)COC(=O)C=C |  | 28.1 µM (active)
C=C(C)C(=O)OCC(F)(F)C(F)(F)C(F)(F)F | inactive | 
O=S(=O)(O)C(F)(F)C(F)(F)C(F)(F)C(F)(F)C(F)(F)C(F)(F)C(F)(F)F | inactive | 
COC(=O)CCC(F)(F)C(F)(F)C(F)(F)C(F)(F)F | inactive | 
C=CC(F)(F)C(F)(F)C(F)(F)C(F)(F)C(F)(F)C(F)(F)C(F)(F)C(F)(F)C=C | inactive | 
CCCCCCCCC(F)(F)C(F)(F)C(F)(F)C(F)(F)C(F)(F)C(F)(F)F | inactive | 
N=C(N)C(F)(F)C(F)(F)C(F)(F)C(F)(F)C(F)(F)C(F)(F)C(F)(F)F | inactive | 
O=C(CC(=O)C(F)(F)C(F)(F)F)C(F)(F)F | inactive | 
O=C(O)C(F)(OC(F)(F)C(F)(OC(F)(F)C(F)(OC(F)(F)C(F)(F)C(F)(F)F)C(F)(F)F)C(F)(F)F)C(F)(F)F (stereo not given) | inactive | 
FC(F)(F)C(F)(F)C(F)(F)C(F)(F)C(F)(F)C(F)(F)C(F)(F)C(F)(F)F | inactive | 
OCC(F)(F)C(F)(F)C(F)(F)F | inactive | 
O=C(O)C(F)(F)C(F)(F)C(F)(F)C(F)(F)C(F)(F)C(F)(F)C(F)(F)C(F)(F)Cl | inactive | 
OCCCC(F)(F)C(F)(F)C(F)(F)F | inactive | 
CC(C)(C)C(=O)CC(=O)C(F)(F)C(F)(F)C(F)(F)F | inactive | 
OCC(F)(F)C(F)(F)C(F)(F)C(F)(F)C(F)(F)C(F)F | inactive | 
OCC(F)(F)C(F)(F)C(F)(F)C(F)F | inactive | 
